Reference: the supplement of paper PMC10338343
± gives the standard deviation. Whole data set: some 6,600 sequences, median “pre-steady-state target cleavage rate” near 0.07, cut for the highest 2% near 0.72. Shown is part of a subset that was picked to be rich in the highest values.

Each sequence was assayed on MIWI (PIWIL1) piRISC loaded with Kctd7 piRNA (30 nt) (assay: pre-steady-state target cleavage rate (min^-1); MIWI and MILI are mouse PIWI proteins and EfPiwi is from a freshwater sponge; tags in brackets are library labels; higher = faster piRNA-guided slicing of the target). Conditions: guide: Kctd7 piRNA 5'p-UGUUAAUCUCUCAGAGAAGGUGACAGUGAU; auxiliary factor: 500 nM mouse GTSF1.
Procedure: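 Cleave-'n-Seq: a library of target RNAs (target site embedded in constant flanks, ACAGCATTCCGCGTTAGTGATATCCG... 5' flank; DNA-blocked outside the site) at 0.1 nM was incubated with 1 nM active mouse MILI or MIWI piRISC (synthetic 5'-monophosphorylated piRNA guide) with or without 500 nM mouse GTSF1 at 33 °C for 1 min to 16 h. Uncleaved targets were sequenced and normalised to non-target controls, and the pooled three trials were fitted to a burst-and-steady-state model to give the pre-steady-state cleavage rate (min^-1; k3 is constrained to at most 1e-4). Sequence is the target site only; target names encode pairing extent (gX:gY) and contiguous / 1-mismatch / 2-mismatch / bulge geometry. Fits with R² ≤ 0 are excluded.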

Row | Sequence | pre-steady-state target cleavage rate
1 | UAGACAGUGACCUUCUCUGAGAGAUUAACA | 0.554 ± 0.033
2 | UAGUGACUCCACCUUCUCUGAGAGAUUAACA | 0.415 ± 0.04
3 | AUGACUGUCACGUUCUCUGAGAGAUUAACA | 0.755 ± 0.054
4 | UAGACUGUCACUUCUCUGAGAGAUUAACA | 0.466 ± 0.041
5 | UAGUGACAGACCUUCUCUGAGACAUUAACA | 0.039 ± 0.0076
6 | UACACCGUCACCUUCUCUGAGAGAUUAACA | 0.78 ± 0.04
7 | UACACUCUCACCAUCUCUGAGAGAUUAACA | 0.406 ± 0.028
8 | UACACUGGCACCUUCUCUGAGAGAUUAACA | 0.453 ± 0.12
9 | UUCACUGUCACCUUCUCCUGAGAGAUUAACA | 0.795 ± 0.21
10 | ACCACUGUCACCUUCUCUGAGAGAUUAACA | 0.715 ± 0.039
11 | UAGUGUGUCACCUACUCUGAGAGAUUAACA | 0.598 ± 0.054
12 | UACACUGUCACGUUCUCUGAGAGAUUAACA | 0.743 ± 0.037
13 | UUCAGUGUCACCUACUCUGAGAGAUUAACA | 0.509 ± 0.033
14 | UUACUGUCACCUUCUCUGAGAGAUUAACA | 0.743 ± 0.041
15 | UAGUGUCACACCUUCUCUGAGAGAUAUUGA | 0.00616 ± 0.0033
16 | UAGUCUGUCACCAUCUCUGAGAGAUUAAGA | 0.0769 ± 0.013
17 | UAGUCUGUCACCUUCUCUGAGACAUUAUCA | 0.0172 ± 0.0056
18 | UAAACUGUCACCUUCUCUGAGAGAUUAACA | 0.677 ± 0.03
19 | UACACUGUCACAUUCUCUGAGAGAUUAACA | 0.676 ± 0.036
20 | UAGACUGUCACCUUCUCUGAGAGAUAAUGA | 0.00696 ± 0.0033
21 | UACACUGUCACCUUCUCCUGAGAGAUUAACA | 0.115 ± 0.043
22 | UACACUGUCCACCUUCUCUGAGAGAUUAACA | 0.496 ± 0.038
23 | UUCACUGUGACCUUCUCUGAGAGAUAAACA | 0.214 ± 0.023
24 | UAGUCUGUCACCAUCUCUGAGAGAUUAACA | 0.667 ± 0.038
25 | UUCAGUGUCACCAUCUCUGAGAGAUUAACA | 0.585 ± 0.037

Row | Sequence | pre-steady-state target cleavage rate
26 | AUGACUGUCACCUUCACUGAGAGAUUAACA | 0.541 ± 0.032
27 | UACAACUGUCACCUUCUCUGAGAGAUUAACA | 0.744 ± 0.042
28 | UUCACUGUCACCAUUCUCUGAGAGAUUAACA | 0.725 ± 0.029
29 | AUCACUGUCACCUCUCUCUGAGAGAUUAACA | 0.515 ± 0.031
30 | AUCACUGUCACCUUCUCUGAGAGAUUAACA [g2:g30:cont:t1A] | 0.734 ± 0.035
31 | UAGUGACUCACCUUCUCAGAGAGAUAAACA | 0.027 ± 0.0057
32 | UACACUGUCACGUUCUCUGUGAGAUUAACA | 0.233 ± 0.014
33 | AUCACUGUCACGUUCUCUGAGAGAUUAACA | 0.821 ± 0.043
34 | UAGUGUGUCACCUUCUCUGAGUGAUUAUCA | 0.00944 ± 0.0044
35 | AUCACUGUCACCUUCUCCUGAGAGAUUAACA | 0.645 ± 0.17
36 | UACACUGUCACCUUUCUCUGAGAGAUUAACA | 0.575 ± 0.029
37 | UAGUCUGUCACUUUCUCUGAGAGAUUAACA | 0.642 ± 0.023
38 | UAGUGACUCACCUUCUCUGUGACAUUAACA | 0.0765 ± 0.0076
39 | UUCACUAGUCACCUUCUCUGAGAGAUUAACA | 0.708 ± 0.032
40 | UUCACUGUCACCUUCUCUGUGAGAUUUACA | 0.158 ± 0.027
41 | AUCCCUGUCACCUUCUCUGAGAGAUUAACA | 0.644 ± 0.051
42 | UACACUGUCACACUUCUCUGAGAGAUUAACA | 0.544 ± 0.023
43 | UAGACUGUCACCUUCUCUGUGACAUUAACA | 0.0186 ± 0.0033
44 | UUCUCUGUCAGCUUCUCUGAGAGAUUAACA | 0.586 ± 0.028
45 | UAGACUGUCACCUUGCUCUGAGAGAUUAACA | 0.358 ± 0.049
46 | UACAGCUGUCACCUUCUCUGAGAGAUUAACA | 0.749 ± 0.036
47 | UUCACUGACACCUUCUCUGAGAGUUUAACA | 0.591 ± 0.11
48 | AUCUCUGUCACCUUCUCUGAGAGUUUAACA | 0.711 ± 0.12
49 | UACACUCGUCACCUUCUCUGAGAGAUUAACA | 0.77 ± 0.035
50 | UUCACAGUCACCUUCUGUGAGAGAUUAACA | 0.363 ± 0.035

Row | Sequence | pre-steady-state target cleavage rate
51 | UAGUGACAGUGUUUCUCUGAGAGAUUAACA | 0.00493 ± 0.0019
52 | AUCACUGUCAGGUUCUCUGAGAGAUUAACA | 0.653 ± 0.043
53 | UUCACUCACACCUUCUCUGAGAGAUUAAGA | 0.0618 ± 0.011
54 | UUCACUGUCUCCUUCUCUGAGAGAUUAUGA | 0.122 ± 0.034
55 | AUCACUGGUCACCUUCUCUGAGAGAUUAACA | 0.742 ± 0.047
56 | UAGACUGUCACCUUCUCUGAGAGCAUUAACA | 0.38 ± 0.025
57 | UUCACUGUCUCCUUCACUGAGAGAUUAACA | 0.393 ± 0.032
58 | UUCACUGUCUCGUUCUCUGAGAGAUUAACA | 0.631 ± 0.035
59 | AACACUGUCACCUUCUCUGAGAGAUUAAGA | 0.189 ± 0.026
60 | UACACUGGUCACCUUCUCUGAGAGAUUAACA | 0.676 ± 0.038
61 | AAGACUGUCACCUUCUCUGAGAGAUUAACA | 0.786 ± 0.036
62 | UAGUGUGUCGACCUUCUCUGAGAGAUUAACA | 0.155 ± 0.017
63 | UUCACUGUCAGCUUCUCUGAGAGAUUAACA | 0.723 ± 0.032
64 | UAGACUGUCACCUUGUCUGAGAGAUUAUCA | 0.643 ± 0.1
65 | UAGUGUGUCACCUUCUCUGAGACAUAAACA | 0.0331 ± 0.0077
66 | UUCACUGUCACCUUCUCUGAGCGAUUAACA | 0.13 ± 0.0091
67 | UUCACUGUCACCUUCUCUGAGAGUUUAUCA | 0.27 ± 0.061
68 | UUCACUGUCGCCUUCUCUGAGAGAUUAACA | 0.665 ± 0.043
69 | UAGUCUGUCACCUUCUCUGAGUGAUUAUCA | 0.015 ± 0.0044
70 | UUCACUGUGACGUUCUCUGAGAGAUUAACA | 0.59 ± 0.026
71 | AACACUCUCACCUUCUCUGAGAGAUUAACA | 0.564 ± 0.035
72 | UACACUGUCACCUUCUCUGAGACAUUUUGA | 0.00497 ± 0.0047
73 | UACACUGUCACCUUCUCUGAGAGAUUAACA [g2:g28:cont:t1A] | 0.563 ± 0.039
74 | UAGACAGUCACCUUCUCUGAGAGAUUAACA | 0.656 ± 0.033
